94 compounds from PubChem BioAssay AID485 (The Scripps Research Institute Molecular Screening Center, 2006) can be followed below.

Screen size: about 170,000 compounds; about 460 (0.27%) were called active.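 The calls were made as follows: active = inhibition above the plate cutoff, the mean inhibition of test wells on that plate plus 3 SD (cut at about 28% in these data); inactive = the rest.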 Only a selection was taken, and actives are over-represented in it overall.

This experiment deals with Sphingosine 1-phosphate receptor 3 (Homo sapiens) (UniProt Q99500). The experiment is described as follows: inhibition of S1P-stimulated S1P3 activation – cell-based, primary screen (AID 485).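 Also: cells challenged with S1P at its EC80 of 0.8 µM; blue over green emission ratio from cleaved BLA substrate after 4 h stimulation; 0% = S1P-stimulated wells and 100% = unstimulated DMSO-only wells.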 The conditions noted are these: CHO S1P3 NFAT-BLA reporter, FRET fluorescence, antagonist mode; at 4.98 µM; stronger effect = higher value.
Sequence of Sphingosine 1-phosphate receptor 3 (Homo sapiens) (Q99500 whole entry, looked up): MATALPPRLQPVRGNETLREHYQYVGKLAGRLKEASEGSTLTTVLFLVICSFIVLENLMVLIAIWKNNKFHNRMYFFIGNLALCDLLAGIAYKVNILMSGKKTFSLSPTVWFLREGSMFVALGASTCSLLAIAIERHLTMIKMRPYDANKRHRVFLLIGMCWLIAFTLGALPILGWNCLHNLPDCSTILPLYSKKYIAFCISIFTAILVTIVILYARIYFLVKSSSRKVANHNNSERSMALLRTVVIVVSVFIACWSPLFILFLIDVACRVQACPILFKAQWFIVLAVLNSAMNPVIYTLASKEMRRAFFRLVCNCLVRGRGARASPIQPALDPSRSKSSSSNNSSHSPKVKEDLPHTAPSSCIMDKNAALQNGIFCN
Consider `COc1cccc(CC2(CO)CCCN(Cc3nc(-c4cccs4)oc3C)C2)c1` (centres undefined), for which the inhibition is -7.51% (inactive). Consider `C=CCN1CC(C)/C(=N\O)CC1C` (centres undefined), for which the inhibition is -3.95% (inactive). For `Cn1c(-c2ccc(C(=O)c3ccccc3)s2)nc2ccccc21`, the inhibition was 59.9% (active).

For `CC(=O)Nc1ccc(C(=O)/C=C/c2ccc[nH]2)cc1`, the inhibition is 0.84% (inactive). With `CCCCCC1CCC(c2nnc(SCC(C)=O)o2)CC1` (centres undefined), the inhibition is -22.3% (inactive).

Consider `CN(C)CCCn1c(SCCN2C(=O)c3ccccc3C2=O)nc2ccccc2c1=O`, for which the inhibition was 5.65% (inactive). With `Cc1c(NC(=O)C(=O)N/N=C/c2cccs2)c(=O)n(-c2ccccc2)n1C`, the inhibition was -2.98% (inactive). Regarding `Cc1c(/C=N\NC(=O)c2cc3ccccc3o2)c2ccccc2n1C`, the inhibition was 9.64% (inactive).

Regarding `CC(C)Oc1ccc(CCC(=O)NNC(=S)NCc2ccccc2)cc1`, the inhibition was 11.1% (inactive). Take `COc1cc(NS(=O)(=O)c2ccc(NC(=O)c3ccc(S(=O)(=O)N4CCCCC4)cc3)cc2)ncn1`: the inhibition was -13.9% (inactive).

`Oc1c(Br)cc(/C=N/NC(=S)NCC2CCCO2)cc1Br` (centres undefined): the inhibition is 0.61% (inactive). As for `CCOc1ccc2sc(NS(=O)(=O)c3ccc(N)cc3)nc2c1`, the inhibition is -8.22% (inactive). For the compound `COc1ccccc1C1CCN(C(=S)Nc2ccc(Br)cc2)CC1`, the inhibition is 7.17% (inactive). For the compound `O=C(NNC(=O)c1ccccc1[N+](=O)[O-])Nc1ccccc1C(F)(F)F`, the inhibition was -5.24% (inactive). As for `O=C(CS(=O)(=O)Cc1ccccc1)NCC1CCCO1` (centres undefined), the inhibition is 9.8% (inactive). `CC(=O)NC(CC(=O)Nc1nccs1)c1ccccc1` (centres undefined): the inhibition was -11.7% (inactive). As to `O=C(O)c1ccccc1OCc1ccccc1Cl`, the inhibition is 8.64% (inactive).

For `Cc1cc(C(C)(C)C)cc(S(=O)(=O)Nc2ccc(C(=O)O)cc2)c1C`, the inhibition is -12.2% (inactive). Consider `COC(=O)c1c(NC(C)=O)sc(C(=O)Nc2ccccc2OC)c1C`, for which the inhibition was 6.94% (inactive). As for `Cc1ccc(CN(C)CC(=O)Nc2cccc([N+](=O)[O-])c2)o1`, the inhibition was -19.1% (inactive). Regarding `Nc1nc(NCC2CCCO2)nc(Nc2ccccc2F)c1[N+](=O)[O-]` (centres undefined), the inhibition is 6.85% (inactive).

Regarding `CC(C)Cc1nnc(NC(=O)CCC(=O)Nc2ccc3cn[nH]c3c2)s1`, the inhibition was -0.32% (inactive).

Regarding `CC(C)NC(=O)/C(C#N)=C\c1ccc(N(C)C)c(Br)c1`, the inhibition was -16.2% (inactive). Then `Cc1ccc(NC(=O)NNC(=O)c2sccc2-n2cccc2)cc1`, with 8.38% (inactive); and `Cc1ccc(SCCN2C(=O)NC(C)(C)C2=O)cc1`, with -2.4% (inactive).

`NS(=O)(=O)c1ccc(NC(=O)COC(=O)c2cc3ccccc3oc2=O)cc1`: the inhibition is 11.2% (inactive).

Turning to `CCOC(=O)CC1C(=O)NCCN1C(=O)COc1ccc(Br)cc1C` (centres undefined), the inhibition was -25.1% (inactive). Consider `CN1C(=O)/C(=N/OC(=O)c2ccccc2Br)c2ccccc21`, for which the inhibition was -12.3% (inactive). Consider `CCc1ccc(C(=O)OCC(=O)NCC(F)(F)F)cc1`, for which the inhibition is -9.42% (inactive). Consider `C=CCOC(=O)C1=C(C)N=C2SCCC(=O)N2C1/C=C/c1ccccc1OC` (centres undefined), for which the inhibition was -1.87% (inactive). As to `Cc1c(NC(=O)CSc2nnnn2-c2ccc(C(=O)O)cc2)c(=O)n(-c2ccccc2)n1C`, the inhibition was 7.84% (inactive). `CCN1/C(=C\c2ccc3ccccc3[n+]2CC)Sc2cc(C)ccc21`: the inhibition is 31.2% (active).

In the case of `COc1ccc(CN2C(=O)C(C)S/C2=N/N=C/c2ccco2)cc1` (centres undefined), the inhibition is -5.66% (inactive).

For `O=C(Nc1ccc(N2CCN(C(=O)c3ccccc3)CC2)c(Cl)c1)c1ncn[nH]1`, the inhibition was 7.3% (inactive). On to `Cc1nc(CNS(=O)(=O)c2cc([N+](=O)[O-])ccc2C)cs1`, for which the inhibition is 10.3% (inactive).

Turning to `COC(=O)CSc1nccc(-c2cccs2)n1`, the inhibition is -15.2% (inactive). Then `Cc1c(CN2CCCCC2)c(O)n(CCO)c(=O)c1C#N`, with -12.4% (inactive); and `O=C(N/N=C/c1ccc([N+](=O)[O-])o1)c1cccc(S(=O)(=O)N2CCOCC2)c1`, with 8.39% (inactive); and `CC(C)CNC(=O)C(=O)NCc1ccccc1`, with 1.01% (inactive). Then `CCN(CC)C(=O)C(=O)c1cn(CC(=O)NCc2ccc3c(c2)OCO3)c2ccccc12`, with 1.34% (inactive); and `CCCN(c1ccc(C)cc1)c1nc(=O)c2cccnc2s1`, with -4.79% (inactive).

Consider `CCC(C)N(C(=O)COC(=O)C1C(C(=O)OC)=C(C)NC(C)=C1C(=O)OC)C1CCS(=O)(=O)C1` (centres undefined), for which the inhibition is -2.76% (inactive).

Consider `O=C(c1cc(COc2c(F)cccc2F)on1)N1CCSCC1`, for which the inhibition was 10.4% (inactive). With `CCOC(=O)c1ccc(N=C2SC(C(=O)NC)CC(=O)N2CCc2ccccc2)cc1` (centres undefined), the inhibition was -0.92% (inactive). In the case of `CS(=O)(=O)c1ccc2nc(NC(=O)c3ccc(N4CCCC4=O)cc3)sc2c1`, the inhibition is -4.82% (inactive). With `CC1C(=O)NC(=O)C1c1ccccc1` (centres undefined), the inhibition was 5.96% (inactive).

On to `COC(=O)N(NC(=O)C(O)(C(C)C)C(C)C)c1ccccc1`, for which the inhibition is 11% (inactive). The same measure for `CCC(C)c1ccc(NC(=S)NCc2ccccn2)cc1` (centres undefined): 6.58% (inactive). Regarding `CN(C)c1ccc(NC(=O)CSc2n[nH]c(-c3ccco3)n2)cc1`, the inhibition is -1.38% (inactive).

Turning to `O=C(Nc1ccc(N2CCOCC2)nc1)c1c(F)cccc1F`, the inhibition is 6.79% (inactive). For `COc1ccc(CC(=O)N[C@@H](CCSC)c2nc3ccccc3[nH]2)cc1`, the inhibition was -1.34% (inactive). In the case of `O=C(N/N=C/c1c[nH]c2ccccc12)c1cc2ccccc2o1`, the inhibition was -11.5% (inactive). Turning to `Cc1ccc(/C=C/C(=O)O)cc1S(=O)(=O)N1CCC(Cc2ccccc2)CC1`, the inhibition is -2.15% (inactive).

Consider `CN(C)CCCN(Cc1cc2cc3c(cc2[nH]c1=O)OCCO3)C(=O)NC1CCCCC1`, for which the inhibition was -12.8% (inactive). Then `COc1ccc(CCNC2=CC(=O)CC(C)(C)C2)cc1`, with -7.01% (inactive). In the case of `O=C(NCCc1c[nH]c2ccccc12)C(=O)NCC1CCCO1` (centres undefined), the inhibition was -20.2% (inactive). Then `CN(C)/C=C(/C(=O)c1ccc(Cl)c(Cl)c1)c1nnnn1-c1ccccc1`, with 1.6% (inactive). Take `Cc1cc(C)n(CC(C)NCc2c(C(=O)N3CCOCC3)nc3c(C)cccn23)n1` (centres undefined): the inhibition is 16% (inactive). With `Cc1cc(C)nc(Nc2cc([N+](=O)[O-])ccc2C)n1`, the inhibition is 11.2% (inactive). Then `CCC(CC)c1nnc(NC(=O)c2nn(C)c(=O)c3ccccc23)s1`, with -16.1% (inactive). As to `CCn1ccnc1CN1CCCC(C(=O)c2ccc3c4c(cccc24)CC3)C1` (centres undefined), the inhibition was -14.3% (inactive). With `CCOC(=O)CN(C(=O)COc1nc(-c2ccccc2)cc(C)c1C#N)c1ccc(F)cc1`, the inhibition is -12.8% (inactive). Then `Cn1c(S(=O)(=O)O)nc2ccccc21`, with -12.4% (inactive). Then `CCOC(=O)c1c(C)[nH]c(C2=NNC(=NC(C)COC)SC2)c1C` (centres undefined), with -26% (inactive); and `COc1cccc(OC)c1C(=O)NC(=S)NCc1ccco1`, with -6.79% (inactive); and `Cc1cccc(C(=O)Nc2ccc3c(c2)C(=O)N(CC(C)C)C3=O)c1`, with 2.56% (inactive).

On to `COc1cccc(Nc2nnc(SCC(=O)N3CC(=O)Nc4ccccc43)s2)c1`, for which the inhibition is 1.32% (inactive). For the compound `Cc1ccc(NC(=O)C/C(N)=N/O)cc1Cl`, the inhibition was -2.94% (inactive).

Take `CC(C)(C)c1ccc(CCC2OCC(CN3CCOCC3)O2)cc1` (centres undefined): the inhibition was 10.3% (inactive). Then `COc1ccc(NC(=S)NCCNC(C)=O)cc1`, with 12.8% (inactive); and `O=C(NNS(=O)(=O)Cc1ccccc1)c1ccc([N+](=O)[O-])cc1`, with -6.72% (inactive). In the case of `O=C(/C=C/c1ccc(Cl)cc1)Nc1ccc(S(=O)(=O)Nc2ncccn2)cc1`, the inhibition is -1.53% (inactive). Turning to `Cn1cccc1-c1nc2ccccc2n1C`, the inhibition was -6.38% (inactive). `O=C(NCC(c1cccs1)N1CCOCC1)c1cc(-c2ccccn2)nc2ccccc12` (centres undefined): the inhibition was -2.5% (inactive). Turning to `CC1=CC2=NC(=O)/C(=C/c3coc4ccccc4c3=O)C(=N)N2O1`, the inhibition is -5.98% (inactive). Take `C[C@@H](NC(=O)OC(C)(C)C)c1nnc(S(=O)(=O)Cc2ccccc2)o1`: the inhibition was -3.71% (inactive). On to `CCn1c(-c2cccnc2Cl)nc2cc(C)c(C)cc21`, for which the inhibition is -10.7% (inactive). The same measure for `O=C(Nc1ccccc1)Nc1nc2ccccc2s1`: 6.66% (inactive); for `O=C(Cc1ccccc1)NCc1ccc(F)cc1`: -11% (inactive).

`CCN(CC)CCN(C(=O)c1ccc(N2C(=O)CCC2=O)cc1)c1nc2cc3c(cc2s1)OCO3`: the inhibition is -4.37% (inactive).

Regarding `CCOC(=O)CC1C(=O)NCCN1c1nc2c(C)cccn2c(=O)c1/C=C1\SC(=S)N(C(C)CC)C1=O` (centres undefined), the inhibition is 29.7% (active). As for `N#CCCCn1c(O)c(N=NC(=O)C(O)c2ccccc2)c2ccccc21` (centres undefined), the inhibition was 5.47% (inactive).

Turning to `Cc1cc(/C=N/NC(=O)c2cccnc2)c(C)n1CC(C)C`, the inhibition was 4.4% (inactive).

For `Cc1ccc(S(=O)(=O)N(CC(=O)NN=C2CCN(C)CC2)c2ccc(F)cc2)cc1`, the inhibition was 4.23% (inactive). For `O=C(NCCN1CCOCC1)c1ccc2c(c1)N(Cc1ccc(Cl)cc1)CCS2`, the inhibition is 1.26% (inactive). The same measure for `S=C(NCCc1ccccc1)NCC1CCCO1` (centres undefined): 29.2% (active); for `COc1ccccc1NC(=O)c1c(Br)cnn1C`: 2.9% (inactive).

`CC[C@H]1CN2CCc3cc(OC)c(OC)cc3[C@@H]2C[C@@H]1C[C@H]1NCCc2cc(OC)c(OC)cc21`: the inhibition was 97.4% (active).

`O=C(O)CC12CC3CC(C1)CC(n1ncc(NCc4ccc(F)cc4)c(Cl)c1=O)(C3)C2`: the inhibition was -16.8% (inactive). With `COc1ccc(NC(=O)C2CCC(CNc3c(N4CCCCC4)c(=O)c3=O)CC2)c(OC)c1` (centres undefined), the inhibition is -5.91% (inactive).

In the case of `CC(=O)c1c(C)[nH]c(C(=O)COC(=O)c2cccc(S(=O)(=O)N(C)c3ccccc3)c2)c1C`, the inhibition is 37.9% (active). Consider `CCN1/C(=C/c2ccc3ccc(C)cc3[n+]2CC)Sc2ccccc21`, for which the inhibition is 25.1% (inactive). Take `O=C(Cn1cnc2cc([N+](=O)[O-])ccc2c1=O)NC(=O)NCc1ccccc1`: the inhibition is -4.47% (inactive). Then `COc1ccc(N2CCN(C(=S)Nc3ccc(S(N)(=O)=O)cc3)CC2)cc1`, with 6.19% (inactive).
